# The whole screen tested about 310,000 compounds, of which about 18,000 (5.8%) were called active. Entries that show only a call come without a potency. Roughly 22% stayed inconclusive and do not appear here. Many of the other results were omitted from the sample, so actives are more common in it than they were. Values without a mark were called inactive. The call rests on the fitted dose curve; in most records, active means well fitted inhibition curve with a large enough effect; inconclusive means small, poorly fitted or top-dose-only effect, or another doubt; inactive means no such curve, though single readings can be large or run the other way.
# Test: Primary qHTS for delayed death inhibitors of the malarial parasite plastid, 48 hour incubation
# Conditions: P. falciparum luciferase growth in erythrocytes; series mostly up to 28.7 µM
# In short: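 Erythrocytes infected with P. falciparum carrying an integrated firefly luciferase reporter (2% hematocrit, 0.1% parasitemia final) were exposed to compounds in RPMI 1640 with 0.5% Albumax at 37 C, 5% CO2. Growth inhibition was scored as reduced luminescence.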
# Potency means the concentration at half of the fitted maximal effect.
row,SMILES,Potency
1,COc1ccc2nc(N3CCN(C(=O)c4ccc([N+](=O)[O-])o4)CC3)sc2c1,1.31 µM (active)
2,COc1ccc(C(=O)O/N=C(\N)Cc2ccc(Cl)cc2Cl)cc1OC,13.1 µM (active)
3,O=C(NC1CC1)C(Cc1ccccc1)NS(=O)(=O)c1ccccc1F (stereo unspecified),inactive
4,Cc1ccc(S(=O)(=O)N2CCN(C)CC2)cc1,inactive
5,C[C@H](NC(=O)[C@@H]1Cc2ccccc2CN1C(=O)OC(C)(C)C)C(=O)NC1CCCC1,inactive
6,CCOC(=O)c1sc2nc(CSc3ccccc3)[nH]c(=O)c2c1C,inactive
7,COc1cccc2c(N/N=C/c3ccco3)cc(C)nc12,inactive
8,O=C(Nc1ccccc1F)c1ccccc1-c1ccccc1,inactive
9,COC(=O)c1c(NC(=O)c2ccc(S(=O)(=O)N3CCOCC3)cc2)sc2c1CCN(C(C)C)C2,11.7 µM (active)
10,COc1cc(OC)cc(-c2c(-c3ccc(F)cc3)c3cc(-c4ccc5cc[nH]c5c4)ccc3n2C)c1,5.22 µM (active)
11,Cc1onc(-c2ccc(Cl)cc2)c1-c1ccnn1S(=O)(=O)c1ccc(Cl)cc1,1.04 µM (active)
12,COc1ccc(CC(=O)NC(C)CCc2ccccc2)cc1 (stereo unspecified),inactive
13,COCCCn1c(SCC(=O)Nc2ccccc2)nnc1-c1ccncc1,inactive
14,COc1ccccc1OCC(=O)OCc1cc(-c2ccco2)on1,inactive
15,CSc1nc(-c2ccccc2)nc(C(Cl)Cl)n1,inactive
16,Cc1[nH]c2ccccc2c1C(=O)CN1CC(C)CC(C)C1 (stereo unspecified),inactive
17,COc1ccccc1C(c1nnnn1C(C)(C)C)N1CCN(Cc2ccccc2)CC1 (stereo unspecified),13.1 µM (active)
18,CC(C)c1ccc(/C=C2\NC(=O)NC2=O)cc1,inactive
19,[2H]C(CCOS(N)(=O)=O)c1ccccc1 (stereo unspecified),inactive
20,Cc1ccc(Cc2cnc(NC(=O)/C(C#N)=C/c3ccc(-c4cccc([N+](=O)[O-])c4)o3)s2)cc1,inactive
21,Oc1c(Cl)cc(Cl)c(Cl)c1Cc1c(O)c(Cl)cc(Cl)c1Cl,11.7 µM (active)
22,CCOC(=O)c1sc(NC(=O)CSc2nnc(-c3ccco3)o2)c(C(=O)OCC)c1C,inactive
23,CC(C)c1ccc(/C=C/C(=O)NCCCN2CCOCC2)cc1,inactive
24,Cc1c(C(=O)NC(C)C2CC3CCC2C3)cccc1[N+](=O)[O-] (stereo unspecified),inactive
25,CCS(=O)(=O)N1CCN(C(=O)c2cccs2)CC1,inactive
26,Cc1ccccc1Nc1c(-c2ccccc2)nc2ncccn12,inactive

row,SMILES,Potency
1,CCNC(=O)CN(c1ccc(C)cc1)S(=O)(=O)c1ccc(SC)cc1,inactive
2,CCN1CCN(c2ccc(S(=O)(=O)N3CCCCC3)cc2NC(=O)Cc2c(Cl)cccc2Cl)CC1,inactive
3,COc1ccccc1C(=O)NC(=S)Nc1ccccc1N1CCCCC1,inactive
4,CCN(C(=O)CN1C(=O)/C(=C/c2ccc(F)cc2)SC1=S)C1CCS(=O)(=O)C1 (stereo unspecified),inactive
5,CCCCC(=O)Nc1nc(C)c(-c2csc(Nc3ccc(Cl)cc3)n2)s1,4.65 µM (active)
6,O=C(NCCO)C(=O)NCC(c1ccc2c(c1)OCO2)N1CCN(c2ccc(F)cc2)CC1 (stereo unspecified),inactive
7,S=C(Nc1ccc(Br)cc1)NC1CCN(Cc2ccccc2)CC1,11.7 µM (active)
8,COc1ccccc1S(=O)(=O)c1c(C)cc(C)[nH]c1=O,inactive
9,COc1ccc(Cn2c(-c3ccc(Cl)cc3)c[n+]3ccccc23)cc1,0.522 µM (active)
10,COc1ccccc1C(=O)NCCC(=O)NN1C(=O)NC2(CCCCC2)C1=O,inactive
11,O=C(NCCN1CCOCC1)c1ccc2c(c1)ncn2C1CCCC1,inactive
12,Cc1cc(C)cc(NC(=O)NCc2ccccn2)c1,inactive
13,Cc1cc(Br)ccc1NC(=O)CN(C)C(=O)CN1C(=O)NC2(CCCC2)C1=O,inactive
14,Cc1ccccc1CCNC(=O)C1CCC(=O)N(Cc2ccc(Cl)cc2)C1 (stereo unspecified),inactive
15,NC(=O)CSC1=Nc2ccccc2C2=NC(CCC(=O)NCc3ccc(F)cc3)C(=O)N12 (stereo unspecified),inactive
16,CCOC(=O)c1cc(S(=O)(=O)NCCc2ccc(OC)c(OC)c2)cn1C,inactive
17,CCc1nccn1CCC(=O)N1CCCC(N2CCN(c3ccccc3F)CC2)C1 (stereo unspecified),inactive
18,CC[n+]1c(C)n(-c2ccccc2)c2ccc(NC(C)=O)cc21,4.65 µM (active)
19,COc1ccccc1C(=O)NC(CCSC)C(=O)N1CCN(C(C)=O)CC1 (stereo unspecified),inactive
20,COC(=O)c1ccc(S(=O)(=O)N2CCc3ccccc3C2)cc1,inactive
21,CCOC(=O)c1sc(=NC(=O)c2ccc(Br)cc2)n(C)c1C,inactive
22,Cc1ccc(SCC(=O)NNC(=O)c2ccc(S(C)(=O)=O)cc2)cc1,inactive
23,COCCNc1nc(N)c([N+](=O)[O-])c(NCCO)n1,inactive
24,Cc1ccc2nc(NC3=NCN(CCc4ccccc4)CN3)nc(C)c2c1,inactive
25,CC(OC(=O)c1ccc(S(=O)(=O)N2CCOCC2)cc1)c1ccccc1 (stereo unspecified),inactive

# Source: PubChem BioAssay AID504832 (National Center for Advancing Translational Sciences (NCATS), 2011)
